# Inconclusive results are not listed. Unmarked numbers belong to inactive results. The source made the active and inactive calls. The call rests on the fitted dose curve; in most records, active means well fitted cell-killing curve with a large enough effect in the repeat runs; inconclusive means weak or mixed curves, or effect the other way; inactive means flat fitted curve, though single readings scatter.
# Assay: cAMP Responsive Elements (CRE) small molecule agonists, cell-based qHTS assay: qHTS cell viability counter screen (AID 2060914);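 further: viability read after 3 h of compound exposure; nearly all actives have a fitted effect of over 50% in size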
# Conditions: CRE-bla HEK293T viability, CellTiter-Glo luminescence, 5 h; series mostly up to 92.4 µM; activity change, negative = cytotoxicity: at the top concentration
# Source text: National Center for Advancing Translational Sciences [NCATS]
# Division of Preclinical Innovation [DPI]
# U.S. Environmental Protection Agency [EPA]
# National Institutes of Environmental Health Sciences [NIEHS]
# National Toxicology Program [NTP]
# U.S. Food and Drug Administration [FDA]
# CREB (cyclic-AMP Responsive Element Binding Protein) is a cellular transcription factor. It binds to certain DNA sequences called cAMP Responsive Elements (CRE) and regulates the transcription of the genes. […] This cell line can be used to find agonists/antagonists of the cyclic AMP signaling pathway. The activation of the report gene under culture conditions can be detected by fluorescence intensity. This cell line has been used to screen the Tox21 10K compound library to identify agonists that induce oxidative stress. The cytotoxicity of the Tox21 compound library against the CRE-bla cell line was tested in parallel by measuring the cell viability using CellTiter-Glo assay (Promega, Madison, WI) in the same wells.
# Tox21 Assay Protocol Summary:
# CRE-bla Hek 293T cells were suspended in assay medium (DMEM containing 10% dialyzed FBS, 0.1 mM NEAA, 1 mM sodium pyruvate and 25 mM HEPES) and dispensed at 2,000 cells/5 uL /well into 1536-well black wall/clear bottom plates using a Multidrop Combi (ThermoFisher Scientific, Waltham, MA) dispenser. After the assay plates were incubated at 37 C/5% CO2 for 18 hrs, 23 nL of compounds dissolved in DMSO, positive controls or DMSO only was transferred to the assay plate by a pintool workstation (Kalypsys, San Diego, CA). After the plates were incubated at 37 C/5% CO2 for 3 hrs, 1 uL of LiveBLAzer B/G FRET substrate (Invitrogen, Carlsbad, CA) was added to each well using Bioraptr Flying Reagent Dispenser (FRD, Aurora Discovery, San Diego, CA). The plates were incubated at room temperature for 2 h, then fluorescence intensities were measured using an Envision plate reader (PerkinElmer, Shelton, CT) at Excitation 405nm, Emission 460nm and 530nm. The % activity was determined from the ratio of 460nm/530nm. For cell viability readout that measures cytotoxicity, 4 uL /well of CellTiter-Glo reagent was added into the assay plates using Bioraptr FRD. After 30 min incubation at room temperature, the luminescence intensity in the assay plates was measured using a ViewLux (PerkinElmer, Shelton, CT) plate reader.
# On the % scale 0 is the no-effect control and ±100 the full control effect.
Structure (SMILES),"activity change, negative = cytotoxicity",Potency
N#CCc1ccc(Cl)cc1,8.64%,–
Nc1ccccc1C(=O)OCCc1ccccc1,–,inactive
O=C(CCl)CCl,–,inactive
N#Cc1c(Cl)cccc1Cl,11.1%,–
CCCSC(=O)N(CCC)CCC,0.708%,–
CCCN(CCC)N=O,–,inactive
CC(Oc1ccc(Oc2ncc(C(F)(F)F)cc2Cl)cc1)C(=O)O (stereo not given),0.208%,–
COC(=O)C(C)N(C(=O)Cc1ccccc1)c1c(C)cccc1C (stereo not given),-0.782%,–
NCC1(CC(=O)O)CCCCC1,0.72% [at 42.5 µM],–
CC(Cl)C(=O)O (stereo not given),9.05%,–
S=C=Nc1cccc2ccccc12,-6.59%,–
CN(CCCC(O)c1cccnc1)N=O (stereo not given),9.89%,–
CC(C=O)Cc1ccc2c(c1)OCO2 (stereo not given),6.74%,–
CCCCOC(=O)c1ccccc1C(=O)O,-9.27%,–
NCCc1ccc(O)cc1,–,inactive
BrC(Br)C(Br)(Br)Br,8.62%,–
FC(Cl)(Cl)C(F)(Cl)Cl,18.7%,–
CCOC(=O)C(C)OC(=O)c1cc(Oc2ccc(C(F)(F)F)cc2Cl)ccc1[N+](=O)[O-] (stereo not given),–,inactive
Cc1cc(C(F)(C(F)(F)F)C(F)(F)F)ccc1NC(=O)c1cccc(I)c1C(=O)NC(C)(C)CS(C)(=O)=O,12.5% [at 42.5 µM],–
O=Cc1ccco1,–,inactive

Structure (SMILES),"activity change, negative = cytotoxicity",Potency
Cc1ccccc1CO[C@@H]1C[C@@]2(C(C)C)CC[C@]1(C)O2,-17%,–
C=CC1CC=CCC1 (stereo not given),13.7%,–
Clc1ccc(C(c2ccc(Cl)cc2)C(Cl)(Cl)Cl)cc1,–,inactive
Oc1cc(Cl)c(Cl)c(Cl)c1Cl,-18.2%,–
CO/N=C(/C1=NOCCO1)c1ccccc1Oc1ncnc(Oc2ccccc2Cl)c1F,-16.5%,–
COP(N)(=O)SC (stereo not given),–,inactive
COc1cc2c(cc1OC)[C@@]13CCN4CC5=CCO[C@H]6CC(=O)N2[C@H]1[C@H]6[C@H]5C[C@H]43,-0.213%,–
COc1ccc(C(O)(c2cncnc2)C2CC2)cc1 (stereo not given),-0.131%,–
COCC(=O)N(c1c(C)cccc1C)N1CCOC1=O,-1.98%,–
COC(=O)C1=CCCN(C)C1,6.83% [at 42.5 µM],–
O=C(O)CCl,–,inactive
CC1CCC(=O)O1 (stereo not given),9.93%,–
O=C1C[C@@H]2OCC=C3CN4CC[C@]56c7ccccc7N1[C@H]5[C@H]2[C@H]3C[C@H]46,2.89% [at 42.5 µM],–
C=CCN=C=S,–,inactive
[Cl-].[Cl-].[Cl-].[Yb+3],13.6%,–
C=CCc1ccc2c(c1)OCO2,–,inactive
Cc1c(F)c(F)c(COC(=O)C2C(/C=C(\Cl)C(F)(F)F)C2(C)C)c(F)c1F (stereo not given),-19.4%,–
O=C(O)[C@H](O)[C@@H](O)C(=O)O,-1.29%,–
Clc1cccc(Cl)c1Cl,–,inactive
CCCCCc1cc(O)cc(O)c1,4.31%,–

# Source: PubChem BioAssay (Tox21)
